Measured values published in PubChem BioAssay (NCATS).
Unmarked numbers belong to inactive results. How the calls were made is not given here.

The molecules below were run on HIV-1 nucleocapsid protein NCp7 (binding to TG oligonucleotide) (assay: HIV Nucleocapsid (AID 346;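 further: potency is for inhibitors that block NC binding and lower polarization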)). Details: HIV-1 NC / fluorescein-TGTGTGTG probe, fluorescence polarization.
Protocol: NCGC Assay Overview: HIV-1 nucleocapsid protein (HIV-1 NC) is a small (6.5 kDa) basic zinc-finger protein which participates in packaging of viral genomic RNA. The spacing and metal-chelating residues (3 Cys, 1 His) of the Cys-X2-Cys-X4-His-X4-Cys Zn fingers are conserved among all known retroviruses (J. Med. Chem. 1998, 41, 1371-1381). HIV-1 NC was assayed for its binding to the consensus sequence single-stranded 5'-TGTGTGTG. […] High salt was included to increase the stringency of binding and inhibitor screen. Reducing agents and zinc were present to stabilize the nucleocapsid zinc-finger protein.
NCGC Assay Protocol Summary: Buffer. Hepes pH 7.5, 250mM NaCl, 1uM ZnCl2. 0.004% polyethylene glycol 20000. TCEP (100 uM) and 2-Mercaptoethanol (5 mM), added fresh the day of the experiment. Reagents/Controls. 10 nM TG4xF only in columns 3 and 4 as negative control. 10 nM TG4xF/100 nM HIV-1 NC in columns 1, 2, 5-48. Titration of control compound NSC-13778 (from 20 mM, then 1:2) pin-transferred to column 2. Assay Steps. Two uL of reagents were dispensed to 1536-well Kalypsys black plates. The plates were centrifuged for 1 min at 1000 rpm. Compounds and controls (20 nL) were transferred via Kalypsys PinTool. The plates were incubated for 1 hr at room temperature, and then read on ViewLux (Perkin-Elmer). High-throughput CCD imager using fluorescein polarization filter set and 45 seconds exposure time.
Potency means the concentration at half of the fitted maximal effect.

| SMILES | Potency [µM] |
| --- | --- |
| CC(C)CN1CC[C@@]2(CCCN(C(=O)Oc3ccccc3)C2)C1 | > 20 |
| COc1ccc(NC(=O)N2CCC3(CC2)CCN(C(=O)Oc2ccccc2)CC3)cc1 | > 20 |
| O=C(Oc1ccccc1)N1CCC2(CCCN(Cc3nccs3)C2)CC1 | > 20 |
| c1ccc(CN2CCC3(CCNCC3)CC2)cc1 | > 20 |
| CN1CCCC2(CCN(C(=O)c3ccncc3)CC2)C1 | > 20 |
| O=C(Nc1cccc(F)c1)N1CCC2(CC1)CCN(C(=O)Oc1ccccc1)CC2 | > 20 |
| N#Cc1ccc(CN2CCCC3(CCN(C(=O)Oc4ccccc4)CC3)C2)cc1 | > 20 |
| O=C(Oc1ccccc1)N1CCC2(CC1)CCN(C(c1ccccc1)c1ccccc1)CC2 | > 20 |
| N#Cc1ccc(CN2CC3(CCNCC3)C2)cc1 | > 20 |
| c1ccc(N2CCC3(CCNCC3)CC2)cc1 | > 20 |
| O=C(Nc1ccccc1)N1CCCC2(CCN(C(=O)Oc3ccccc3)CC2)C1 | > 20 |
| O=C(c1cnccn1)N1CCC2(CC1)CN(Cc1ccncc1)C2 | > 20 |
| CN1CC[C@@]2(CCCN(C(=O)c3csnn3)C2)C1 | > 20 |
| N#Cc1cccc(NC(=O)N2CC[C@@]3(CCCN(C(=O)Oc4ccccc4)C3)C2)c1 | > 4 |
| CN1CC[C@@]2(CCCN(C(=O)c3ccco3)C2)C1 | > 20 |
| COc1ccc(NC(=O)N2CCCC3(CCN(C(=O)Oc4ccccc4)CC3)C2)cc1 | > 20 |
| CC(C)CN1CCCC2(CCN(C(=O)c3ccncc3)CC2)C1 | > 20 |
| c1ccc(N2CCC3(CCNCC3)CC2)nc1 | > 20 |
| N#Cc1ccc(CN2CC[C@@]3(CCCN(C(=O)Oc4ccccc4)C3)C2)cc1 | > 20 |
| c1cnc(N2CC3(CCNCC3)C2)nc1 | > 20 |

| SMILES | Potency [µM] |
| --- | --- |
| CN1CCC2(CC1)CCN(C(=O)Oc1ccccc1)CC2 | > 20 |
| CC(C)NC(=O)N1CCC2(CC1)CCN(C(=O)Oc1ccccc1)CC2 | > 20 |
| Cc1noc(C)c1C(=O)N1CCC2(CCCN(CC(C)C)C2)CC1 | > 4 |
| N#Cc1ccc(CN2CC[C@@]3(CCCNC3)C2)cc1 | > 20 |
| CN1CCCC2(CCN(C(=O)c3csnn3)CC2)C1 | > 20 |
| N#Cc1cccc(NC(=O)N2CC3(CCN(C(=O)Oc4ccccc4)CC3)C2)c1 | > 20 |
| c1ccc(N2CCCC3(CCNCC3)C2)nc1 | > 20 |
| O=C(Oc1ccccc1)N1CCC[C@@]2(CCN(Cc3cc(C(F)(F)F)cc(C(F)(F)F)c3)C2)C1 | > 20 |
| CN1CC[C@@]2(CCCN(C(=O)Oc3ccccc3)C2)C1 | > 20 |
| O=C(Oc1ccccc1)N1CCC2(CCN(Cc3nccs3)CC2)CC1 | > 20 |
| c1cc(CN2CCCC3(CCNCC3)C2)ccn1 | > 20 |
| CC(C)NC(=O)N1CC[C@@]2(CCCNC2)C1 | > 20 |
| c1ccc(N2CC[C@@]3(CCCNC3)C2)nc1 | > 20 |
| c1cnc(N2CCCC3(CCNCC3)C2)nc1 | > 20 |
| c1ccc(N2CCCC3(CCNCC3)C2)cc1 | > 20 |
| O=C(Nc1cccc(F)c1)N1CCCC2(CCN(C(=O)Oc3ccccc3)CC2)C1 | > 20 |
| O=C(Oc1ccccc1)N1CCC[C@@]2(CCN(C(c3ccccc3)c3ccccc3)C2)C1 | > 20 |
| O=C(c1csnn1)N1CCC2(CC1)CN(Cc1ccncc1)C2 | > 20 |
| O=C(c1ccco1)N1CCC2(CC1)CN(Cc1ccncc1)C2 | > 20 |
| c1ccc(N2CC3(CCNCC3)C2)nc1 | > 20 |
